Records with an inconclusive call do not appear. Activity calls are given as the source filed them. The call rests on the fitted dose curve; in most records, active means well fitted curve in the direction sought with a large enough effect; inconclusive means small, poorly fitted or top-dose-only effect, or effect the other way, or another doubt; inactive means no such curve, though single readings can be large or run the other way.
Biological target: Epidermal growth factor receptor (Homo sapiens) (UniProt P00533)
Sequence (P00533 whole entry T790M/L858R, looked up): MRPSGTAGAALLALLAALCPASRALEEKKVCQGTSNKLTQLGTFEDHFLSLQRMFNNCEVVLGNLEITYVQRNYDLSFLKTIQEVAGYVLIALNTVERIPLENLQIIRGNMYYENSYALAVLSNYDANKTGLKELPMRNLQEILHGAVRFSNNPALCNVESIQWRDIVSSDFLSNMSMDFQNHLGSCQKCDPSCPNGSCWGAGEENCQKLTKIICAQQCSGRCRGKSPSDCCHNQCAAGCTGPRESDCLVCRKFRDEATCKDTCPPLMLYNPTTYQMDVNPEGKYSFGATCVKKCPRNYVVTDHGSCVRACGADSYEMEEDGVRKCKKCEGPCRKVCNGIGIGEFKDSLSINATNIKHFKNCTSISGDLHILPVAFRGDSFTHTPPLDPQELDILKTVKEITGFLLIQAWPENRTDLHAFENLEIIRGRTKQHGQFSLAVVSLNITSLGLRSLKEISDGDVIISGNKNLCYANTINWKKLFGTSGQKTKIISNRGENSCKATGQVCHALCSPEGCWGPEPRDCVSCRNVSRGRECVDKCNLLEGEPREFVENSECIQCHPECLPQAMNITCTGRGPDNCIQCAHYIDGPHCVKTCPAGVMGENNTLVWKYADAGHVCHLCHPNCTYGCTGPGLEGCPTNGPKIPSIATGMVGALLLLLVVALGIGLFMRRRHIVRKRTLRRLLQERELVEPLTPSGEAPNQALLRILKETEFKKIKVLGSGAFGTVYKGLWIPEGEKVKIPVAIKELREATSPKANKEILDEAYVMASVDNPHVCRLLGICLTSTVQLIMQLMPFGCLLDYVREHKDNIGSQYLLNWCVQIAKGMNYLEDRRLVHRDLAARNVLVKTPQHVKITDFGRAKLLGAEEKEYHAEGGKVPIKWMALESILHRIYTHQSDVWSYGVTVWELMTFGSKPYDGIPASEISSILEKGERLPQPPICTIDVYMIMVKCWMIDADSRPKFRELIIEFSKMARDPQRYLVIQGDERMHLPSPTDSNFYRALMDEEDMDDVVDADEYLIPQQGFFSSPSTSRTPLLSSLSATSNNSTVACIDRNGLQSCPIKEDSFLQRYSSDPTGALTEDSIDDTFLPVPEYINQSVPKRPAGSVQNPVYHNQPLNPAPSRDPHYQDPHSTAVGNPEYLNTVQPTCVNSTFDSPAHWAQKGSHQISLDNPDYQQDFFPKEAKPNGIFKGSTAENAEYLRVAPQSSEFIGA
Assay: Assay for Inhibitors of the ERK Signaling Pathway using a Homogeneous Screening Assay: EGFR T790M/L858R Kinase Inhibition
Settings: series mostly up to 65.8 µM
Text: qHTS Assay for Inhibitors of the ERK Signaling Pathway using a Homogeneous Screening Assay
NIH Chemical Genomics Center [NCGC]
NIH Molecular Libraries Screening Centers Network [MLSCN]
Assay Submitter (PI): Dr. Wei Zheng, NCGC/NIH
The Ras/extracellular-signal-regulated kinase (ERK) mitogen activated protein (MAP) kinase signaling pathway (ERK1/2 cascade) plays is a key role in transmitting signals from the cell surface to the nucleus (Nishida and Gotoh 1993; Chang and Karin, 2001). The cascade is initiated by the small G-protein Ras, which recruits Raf […], where activation occurs. Alternatively, this pathway can be activated by elevating intracellular cAMP.
Activation of the ERK pathway is essential in increased cell division and cell survival. Sustained and constitutive activation of the ERK pathway, however, has been linked to uncontrolled cell proliferation, increased cell survival, and tumor progression. Thus, the ERK has been as an attractive target for cancer chemotherapy in the past few years (Sebolt-Leopold and Herrera, 2004). Given its physiological and pathological importance, assessment of ERK phosphorylation has been broadly performed in both basic research and drug discovery. Most assays for the measurement of ERK phosphorylation use the antibody-based detection methods, such as western blot and ELISA. These assays require multiple reagent additions with cell wash steps and are not suitable for high-throughput screening.
The current cell-based ERK phosphorylation assay was performed using AlphaScreen platform. AlphaScreen is a two bead-based proximity-dependent chemical energy transfer luminescent assay platform. The assay reagents (ERK SureFire(TM) kit) were supplied from TGR BioSciences (Australia). In the presence of specific antibodies, phosphorylated ERK will bring "donor" and "acceptor" beads to a proximity range (<200 nm), and subsequently lead a chemical luminescent reaction upon exciting donor beads with 680 nm laser. To validate pathway hits from the cell-based assay, enzyme assays consisting of EGFR tyrosine kinase, Raf and MEK were used as a means of deciphering the enzymes of target for the prioritized group of compounds derived from the HEK-293 cell based assay. The compounds were tested against significant members of the ERK signaling pathway EGFR and EGFR mutants (EGFR L858R, EGFR T790M, and EGFR L858R T790M). In order to establish the specificity of the prioritized compounds for EGFR and EGFR mutants, the compounds were also assayed against other important ERK signaling pathway enzymes, c-RAF and MEK-1.
NCGC Assay Protocol Summary:
The HTRF kinase assay (components supplied as kit by Cisbio) was chosen for the EGFR and EGFR mutant enzyme assays that applied the time resolved fluorescence resonance energy transfer (TR-FRET) principle. A peptide substrate is labeled with a biotin that can bind to XL665 labeled streptavidin and the anti-phosphoresidue antibody is labeled with Eu+. Upon phosphorylation of the substrate, the antibody binds to phosphorylated substrate that enables TR-FRET detection in homogenous assay format.
An HTRF Kinease TK assay kit (Cisbio, Bedford, MA) was used to develop the EGFR and EGFR mutant assays (Harbert et al., 2008. Harbert C, Marshall J, Soh S, Steger K. Development of a HTRF Kinase Assay for Determination of Syk Activity. Current Chemical Genomics. 1: 20-26. 2008). EGFR and EGFR mutants were obtained from Invitrogen. The assay buffer was composed of 50 mM HEPES (pH 7.0), 5 mM MgCl2, 5mM DTT, 0.1 % NaN3, 0.1 % BSA and 0.1 mM orthovanadate.
The HTRF assays were preformed according to the HTRF Kinease TK kit. Optimization for each enzyme was preformed in 384 well format (data not included). All reagents were dispensed into 1536 well plates.
(1) Enzyme, […] EGFR at 3 nM final
(2) Compound, 22 nl, Library Compounds in 0.128 to 10 mM titration series or control
(3) Reagent, 1.5 ul 10 uM ATP and 0.25 uM substrate final
(4) Incubation for 30 min, Ambient conditions
[…]

Potency, active:
Cc1nc2ccccc2nc(=O)c1NNc1ccccc1 3.16 µM, Cc1ccc2nc(=O)c(NNc3ccccc3)cnc2c1 3.55 µM

Potency, inactive:
CCN(CC)CCC(=O)Nc1cccc2c1C(=O)c1ccccc1C2=O, Cc1ccc(NNc2c(C)nc3ccccc3nc2=O)cc1, Fc1ccc(Nc2ncnc3sc4c(c23)CCC4)cc1F, Cn1nc(-c2ccccn2)nc2c(=O)n(C)c(=O)nc1-2, Cn1c(=O)[nH]c2nnc(-c3ccc(Cl)c(Cl)c3)nc2c1=O, CNc1cccc2c1C(=O)c1ccccc1C2=O, CCn1c(=O)c2[nH]c(-c3ccccc3)nc2n(CC)c1=O, CS(=O)(=O)CCNCc1nc(-c2ccc3ncnc(Nc4ccc(OCc5cccc(F)c5)c(Cl)c4)c3c2)cs1, COc1ccc(C(=O)c2ccc(Cl)c([N+](=O)[O-])c2)cc1, O=C1c2ccccc2C(=O)c2c(NCCCN(CCO)CCO)cccc21, O=C(Nc1nc(-c2ccccc2)cs1)c1ccc(N2CCOCC2)c([N+](=O)[O-])c1, Cn1nc(-c2ccc(Cl)cc2)nc2c(=O)n(C)c(=O)nc1-2, N#C/C(=C(/N)Sc1ccc(N)cc1)c1ccccc1C(F)(F)F

— PubChem BioAssay AID1726 (National Center for Advancing Translational Sciences (NCATS), 2009)
